High-throughput results: PubChem, National Center for Advancing Translational Sciences (NCATS)
Pf growth 48h – inhibits P. falciparum growth in the first generation, 48 h; Potency, µM (titrated, usually from 28.7 µM), for inactives: at the top dose activity change, negative = inhibition, hits mostly inhibitors; hit rate 5.9% among 310,000; P. falciparum luciferase growth in erythrocytes, 48 h; further: on the % scale 0 is the no-effect control and ±100 the full control effect
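Here the parasites carry a stable luciferase gene and grow inside erythrocytes in Albumax-based RPMI medium with compound for one erythrocytic cycle. Activity is scored as loss of luminescent signal.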
Pf growth 96h – P. falciparum growth inhibition at 96 hours; P. falciparum luciferase reporter growth, 96 h; Potency, µM (titrated, usually from 28.7 µM), without a hit: at the top dose activity change, negative = inhibition, actives largely listed as inhibitors; hit rate 6.9% among 320,000; further: on the % scale 0 is the no-effect control and ±100 the full control effect
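Parasite growth measured via integrated firefly luciferase reporter in P. falciparum. Infected erythrocytes at 2% hematocrit, 0.05% parasitemia final were treated 96 hours at 37 C under 5% CO2, and luminescence was read.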
SARS PLpro yeast – SARS-CoV PLP inhibition in yeast; S. cerevisiae expressing SARS-CoV PLpro, growth rescue; Potency, µM (doses to about 32.9 µM), for inactives: top-dose activity, positive = growth rescue, actives largely listed as activators; hit rate 0.19% among 330,000; AID 485353; calls by dose curve; further: 0% is about no effect; nearly all actives have a fitted effect of over 55% in size
Sm TGR inh – blocks Schistosoma mansoni thioredoxin glutathione reductase; Q962Y6; hit rate 3% among 360,000; Potency, µM (doses to about 114 µM), without a hit: at the highest dose activity change, negative = inhibition, hits mostly inhibitors; AID 485364; purified TGR, DTNB reduction, TNB absorbance 405 nm; further: on the % scale 0 is the no-effect control and ±100 the full control effect; nearly all actives have a fitted effect of over 60% in size
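TGR 20 nM + NADPH 100 uM (dispensed conc.), cpd preinc 15 min RT; start with NADPH (500 uM addition) then DTNB (15 mM addition). Kinetic TNB absorbance, 405 nm filter. Four-parameter Hill fit across titration.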
Starred values were filed as active, the others as inactive; ? = inconclusive; / = no result given; [ ] = dose if it differs, or a comment. Hits are enriched below; roughly 12% of the tested compounds scored in any of these assays. Unless noted, the call rests on the fitted dose curve; in most records, active means well fitted curve in the direction sought with a large enough effect; inconclusive means small, poorly fitted or top-dose-only effect, or another doubt; inactive means no such curve, though single readings can be large; an effect the other way counts as inactive or inconclusive. Potency means the concentration at half of the fitted maximal effect.

SMILES	Pf growth 48h	Pf growth 96h	SARS PLpro yeast	Sm TGR inh
COc1ccc(Cl)cc1NC(=O)CN(C)C(=O)c1cc(-c2ccncc2)nc2ccccc12	9.3µM*	5.2µM*	-1%	5%
COc1ccc(C2=NN(c3nc(-c4ccccc4)c(CC(=O)O)s3)C(c3ccco3)C2)cc1 (stereo unspecified)	-9%	?	-7%	20µM*
CCOC(=O)[C@H]1[C@H]2COc3ccc(Cl)cc3[C@@H]2N2C(=O)c3cc(Br)ccc3NC(=O)[C@@]12C	?	?	1%	1%
Cc1ccc(NC(=O)CNc2cccc(C)c2C)c(C)c1	-29%	?	-9%	-10%
O=C(Cn1nc(-c2ccccc2)ccc1=O)NCc1ccc2c(c1)OCO2	5%	1.3µM*	-2%	20%
CCCCC(=O)N1CCCC(c2nc3c(nnn3Cc3cc(C)ccc3C)c(=O)[nH]2)C1 (stereo unspecified)	8.3µM*	?	-4%	8%
COCCNC(=O)CN1C(=O)COc2ccc(S(=O)(=O)N3CCCC3)cc21	/	/	/	-11%
CCn1c2ccccc2c2cc(NC(=O)CN(C)CC(=O)Nc3ccc(N4CCOCC4)cc3)ccc21	-17%[1.15 µM]	15µM*	-2%	0%
COc1cc2c(cc1OC)C1O[C@](CCCCN3C(=O)c4ccccc4C3=O)(C2)OC2=C1C(=O)CC(C)(C)C2	0.24µM*	?	?	4.5µM*
CC(C)(C)c1cc(O)ccc1O	6µM*	11µM*	/	/
Cc1ccc(S(=O)(=O)N(C)c2ccc(C(=O)Nc3ccc(C)cn3)cc2)cc1	12µM*	?	-4%	-8%
CC(C)(C)C#CC(CCc1ccccc1)OS(N)(=O)=O (stereo unspecified)	?	?	-3%	28µM*
Cc1ccccc1Cn1c(=O)n(CCC(=O)NCc2ccc3c(c2)OCO3)c(=O)c2ccccc21	/	4.7µM*	-5%	-3%
COCCOC(=O)c1c(NC(=O)CN2CCOCC2)sc(C(N)=O)c1C	-13%	/	-5%	12%
O=C(NNC(=O)c1ccccc1F)c1cccc(-n2cccc2)c1	25%	70%	3%	-8%
Cc1ccc(S(=O)(=O)NCC(=O)OCc2ccccc2Br)cc1	40%	9.3µM*	-2%	3%
CC1Cc2cc(S(=O)(=O)N3CCCC(C(=O)N4CCCCC4)C3)ccc2N1C(=O)C1CC1 (stereo unspecified)	13µM*	13µM*	-3%	9%
CCCSC1=NC2(CCN(C(=O)NC3CCCCC3)CC2)N=C1c1ccc(Cl)cc1	/	/	/	4%
C=CCSc1nc2ccccc2c(=O)n1Cc1ccccc1	12µM*	84%	-6%	6%
Cc1cc(Br)ccc1NC(=O)CCS(=O)(=O)c1cccc2nsnc12	/	/	/	3%
COc1ccc(NC(C)C(=O)Nc2cc(C(F)(F)F)ccc2N2CCOCC2)c(OC)c1 (stereo unspecified)	0.12µM*	0.046µM*	-28%	2%
O=C(Nn1c(SCc2cccc([N+](=O)[O-])c2)nc2ccccc2c1=O)c1ccccc1	179%	6%	-27%	-3%
COc1cccc2cc(C(=O)OC3CCN(C)CC3)c(=O)oc12	5%	12µM*	4%	-23%
Nc1cc(-c2ccncc2)c[nH]c1=O	0%	2%	-37%	40µM*
Cc1ccnc(NC(=O)CSc2nnc3c(n2)[nH]c2ccccc23)c1	8%	-4%	0%	?
SMILES	Pf growth 48h	Pf growth 96h	SARS PLpro yeast	Sm TGR inh
CCCc1cc(NCCCN2CCOCC2)n2c(nc3ccccc32)c1C#N	-22%	-20%	1%	3%
O=C(NCC1CCCO1)c1ccc(Oc2ccc([N+](=O)[O-])cc2)cc1 (stereo unspecified)	4%	1.5µM*	-1%	1%
COc1ccc2cc3cc(C(=O)NCCc4ccccc4)sc3nc2c1Cl	/	/	/	-3%
C[C@H]1CN([C@@H](C)CO)C(=O)c2cccc(NC(=O)Nc3ccc(F)cc3)c2O[C@@H]1CN(C)Cc1ccc(C(=O)O)cc1	/	/	-2%	/
CCN1CCN(c2ccc(S(=O)(=O)N3CCCCC3)cc2NC(=O)c2sccc2C)CC1	?	?	3%	2%
COc1ccc(CC(=O)Nc2c(C(N)=O)oc3ccccc23)cc1OC	-8%	-1%	/	-4%
O=C(CN1CCN(C(=O)c2ccco2)CC1)Nc1ccccc1-c1ccccc1	?	-104%	0%	-1%
CC(C)c1ccc(NC(=O)c2ccc3c(c2)CCCN3S(C)(=O)=O)cc1	/	/	/	-6%
